Experimental data published in the OligoGym collection.

Target: FZD1
Assay: pooled miR-30 sensor sort-seq; sequence = guide strand
Details: shRNA
Further: reference of the scale not given here.

| Sequence | sensor-assay potency score (higher = more potent) |
| --- | --- |
| TTGCTGGTCCAGAACTCTGGAA | -1.24 |
| TTGAGGGTCTTGCCGGACCAGA | -1.52 |
| TTTCACTAGAGGGTAGAACTGG | -0.532 |
| TTGCTGTTGGTGAGCCTCGTGT | -1.11 |

Target: FZD4
Assay: as above
Details: shRNA

| Sequence | sensor-assay potency score (higher = more potent) |
| --- | --- |
| TATCAGTGAACTCCTTGGCTGA | -0.901 |
| TACAGTACTGAGAACACCCCAA | 0.428 |
| TCAGTCTTTCTAACTTGTCTGT | -0.388 |
| AACTTGTCTGTCTTTGTCCCAT | 0.289 |
| TCTTTCTAACTTGTCTGTCTTT | -0.962 |
| TTTGCTATCTGAAAGACCCAGT | 0.327 |
| TATTATAGCACATACTGAGAAA | -1.2 |
| TTTTAGTAGAATTTCCTCCAAA | -0.591 |
| TTGGTTTCCAACATAGCACAAG | -0.766 |
| TAACAGGCAATCACACACGTTG | -0.53 |
| TTGACTGAAAGACACATGCCGC | -0.778 |

Target: FZD5
Assay: as above
Details: shRNA

| Sequence | sensor-assay potency score (higher = more potent) |
| --- | --- |
| TAGAGCAGCGTGAAGATGCCGA | 0.0125 |
| TAGCAGGCCACCACAATGCTGG | -0.787 |
| TTGATGACGCTGCGGATGCGGA | -1.12 |
| TAGGAAGAAGCGCAGGTCCGGC | -0.902 |
| TCCATGTCGATGAGGAAGGTGG | -1.25 |
| TAGAGCATAGGAAGAAGCGCAG | -0.267 |
| TCCAGCTTGTCCGTCTTGGTGC | -1.11 |
| TCTCGCGGTAGTGCTGCTCGTA | -1.3 |
| TACTTGAGCATGAGCACCCAGT | -0.921 |
| TTCCATGTCGATGAGGAAGGTG | -0.703 |
| AGGAGCAGCAGCAACAGCGAGG | -2.13 |
| TTCTCCAGCTTGTCCGTCTTGG | -0.54 |

Target: FZD8
Assay: as above
Details: shRNA

| Sequence | sensor-assay potency score (higher = more potent) |
| --- | --- |
| TAAGACACGGAGCTCGCCGTGC | -0.78 |
| TTCTTGTAGTCCTCTAGGCAGA | -1.02 |
| TGTAGGTGTAGTTGTAGCCGAT | -0.983 |
| TTATATCTGTTCTTACAGGGGT | -0.138 |
| TTTACTTAAGGCATTTGCCTGG | 0.501 |
| TGTTGCTTGATGACCGAGCGGA | -0.353 |
| TTGTAGTCCATGCACAGCGTGT | -1.01 |
| TATCATGCTAATAGCAATCAAC | -0.951 |
| ATAATTAAGACATTTCTTGTTT | 0.00747 |
| TTGATGACCGAGCGGATGCGGA | -1.04 |
| TACTTGAGCATGAAGACGGCGT | 0.273 |
| TATATCTGTTCTTACAGGGGTA | -0.151 |
